# Experimental data from PMC11062922 (Nature Chemical Biology, 2023).
# Read-outs that look alike come from different tables or passages of the source.
# How the values were obtained:
# Design in all cases: species or system human, MV4-11 + K-562 + COLO205 + SK-N-BE2 + OVCAR-8
# [1] = test system: DDR2; settings: read-out: apparent Kd; compound concentrations: 100 nM and 1000 nM (sheet 'Samples'), CATDS: 6.40385177631159E-3; n = 1
# [2] = test system: ERN1; settings: read-out: apparent Kd; compound concentrations: 100 nM and 1000 nM (sheet 'Samples'), CATDS: 5.84806980625629E-3; n = 1
# [3] = test system: MET; settings: read-out: apparent Kd; compound concentrations: 100 nM and 1000 nM (sheet 'Samples'), CATDS: 6.0762727664259702E-3; n = 1
# [4] = test system: DCTPP1; settings: read-out: apparent Kd, n = 1
# [5] = test system: PI4KA; settings: read-out: apparent Kd, n = 1
# [6] = test system: CSNK1G3; settings: read-out: apparent Kd, compound concentrations: 100 nM and 1000 nM (sheet 'Samples'), n = 1
# [7] = test system: COX5A; settings: read-out: apparent Kd, compound concentrations: 100 nM and 1000 nM (sheet 'Samples'), n = 1
# [8] = test system: ADCK3; settings: read-out: apparent Kd, compound concentrations: 100 nM and 1000 nM (sheet 'Samples'), n = 1
# [9] = test system: CAMK4; settings: read-out: apparent Kd; compound concentrations: 100 nM and 1000 nM (sheet 'Samples'), CATDS: 6.74489650552607E-3; n = 1
# [10] = test system: TAOK3; settings: read-out: apparent Kd, n = 1
# [11] = test system: AKT1; settings: read-out: apparent Kd; compound concentrations: 100 nM and 1000 nM (sheet 'Samples'), CATDS: 1.3570938887082299E-2; n = 1
# [12] = test system: ACOX1; settings: read-out: apparent Kd; compound concentrations: 100 nM and 1000 nM (sheet 'Samples'), CATDS: 0.16885310198044201; n = 1
# [13] = test system: PDXK; settings: read-out: apparent Kd; compound concentrations: 100 nM and 1000 nM (sheet 'Samples'), CATDS: 0.20460809182567499; n = 1
# [14] = compound concentrations:100 nM and 1000 nM (sheet 'Samples')
compound,measurement,setting,value
COc1ccc(Nc2ncc(C#N)c(Nc3ccccc3C(N)=O)n2)cc1N1CCN(C)CC1.Cl [GSK1558669A],potency estimated from few doses,[1],1.14 µM
same,potency estimated from few doses,[2],2.14 µM
same,potency estimated from few doses,[3],1.6 µM
Cc1cccc(Nc2nc(N[C@H]3CCNC3)ncc2C(N)=O)c1.Cl [GSK2197149A],potency estimated from few doses,[4]; [14],1.15 µM
same,potency estimated from few doses,[5]; [14],1.42 µM
O=C(O)C(F)(F)F.O=c1[nH]ccc2nc(N[C@@H]3CCNC3)nc(Nc3ccc4c(c3)S(=O)(=O)CC4)c12 [GSK2181306A],potency estimated from few doses,[6]; CATDS: 9.3335280079581504E-3,1.06 µM
Cc1cc(-c2ccnc(Nc3cccc(C#N)c3)n2)cc(C)c1O [GSK1440913A],potency estimated from few doses,[7]; CATDS: 8.0504484678198804E-2,1.3 µM
COC(=O)c1cccc(NC(=O)NC2CCN(c3ccnc(Nc4cc(OC)c(OC)c(OC)c4)n3)C2)c1 (stereo not shown) [GSK1379767A],potency estimated from few doses,[8]; CATDS: 9.7786771136585404E-2,1.86 µM
NCC(NC(=O)c1cc(-c2cn[nH]c2)c(-c2ccnc3[nH]ccc23)s1)c1ccccc1.NCC(NC(=O)c1cc(-c2cn[nH]c2)c(-c2ccnc3[nH]ccc23)s1)c1ccccc1.O=C(O)C(F)(F)F.O=C(O)C(F)(F)F (stereo not shown) [GSK1325775A],potency estimated from few doses,"[5]; compound concentrations: 100 nM and 1000 nM (sheet 'Samples'), CATDS: 3.4236292814805502E-2",1.31 µM
O=C(O)C(F)(F)F.O=C(O)C(F)(F)F.O=c1[nH]ccc2nc(N[C@@H]3CCCNC3)nc(Nc3ccc(S(=O)(=O)N4CCOCC4)cc3)c12.O=c1[nH]ccc2nc(N[C@@H]3CCCNC3)nc(Nc3ccc(S(=O)(=O)N4CCOCC4)cc3)c12 [GSK2177277A],potency estimated from few doses,[9],1.19 µM
same,potency estimated from few doses,[7]; CATDS: 6.6138643227552996E-3,1.31 µM
same,potency estimated from few doses,[6]; CATDS: 7.8894585802162295E-3,0.605 µM
same,potency estimated from few doses,"[10]; compound concentrations: 100 nM and 1000 nM (sheet 'Samples'), CATDS: 6.2703295867196796E-3",1.77 µM
NC(=O)c1cc(-c2ccccc2)cc2c(C3CCNCC3)c[nH]c12 [GSK301362A],potency estimated from few doses,[10]; [14],1.57 µM
CCn1c(-c2cccnc2O)nc2cnccc21 [SB-736715],potency estimated from few doses,[11],1.61 µM
same,potency estimated from few doses,[6]; CATDS: 1.22763705207965E-2,2.06 µM
same,potency estimated from few doses,"[5]; compound concentrations: 100 nM and 1000 nM (sheet 'Samples'), CATDS: 1.5744300181729402E-2",1.17 µM
Cc1ccccc1C1=C(c2cn(C)c3ccccc23)C(=O)NC1=O [RO0317612-000],potency estimated from few doses,[12],0.761 µM
same,potency estimated from few doses,[7]; CATDS: 0.16821535460753201,0.767 µM
same,potency estimated from few doses,[13],0.529 µM
O=C1N=C(NCCCc2ccccc2)S/C1=C\c1ccc2ncccc2c1 [RO4493941-000],potency estimated from few doses,[8]; CATDS: 7.1008465963160003E-2,0.94 µM
O=C1N=C(NCc2cccs2)O/C1=C\c1ccc2ncccc2c1 [RO4624208-000],potency estimated from few doses,"[4]; compound concentrations: 100 nM and 1000 nM (sheet 'Samples'), CATDS: 5.0969349281877803E-2",1.27 µM
